These results are taken from PubChem BioAssay (NCI).

About 83,000 compounds went through this panel and 20% of them were active in at least one assay; those are over-represented in the sample as a whole.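 A percent growth of 40 corresponds to 60% growth inhibition; 0 means no net growth; -100 means all cells died. Active threshold: below 10.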 Values without a mark were called inactive. Activity calls are given as the source filed them.

Some test systems named below: SK-MEL-2 melanoma; EKVX NSCLC; SN12C renal; UO-31 renal; TK-10 renal; ACHN renal; A498 renal; CCRF-CEM leukemia; MOLT-4 leukemia; SR leukemia.
Test in all cases: NCI-60 one-dose screen, 48 h (100 = growth as untreated, 0 = no growth, -100 = all killed)
Conditions in all cases: 10 µM unless noted

Turning to `O=C(Nc1ccccc1)NS(=O)(=O)c1c[nH]c(=S)[nH]c1=O`, the growth in the assay with SK-MEL-2 melanoma is 91.5%; in the assay on EKVX NSCLC, 99.6%; in the assay with SN12C renal, 103%; in the assay on UO-31 renal, 89.3%; with TK-10 renal it was 97.6%; with ACHN renal it was 108%. Further, the growth is 112% in the assay with A498 renal, 113% in the assay on CCRF-CEM leukemia, 90.8% in the assay with MOLT-4 leukemia and 87.3% in the assay on SR leukemia.
On to `CCCCn1c2cc(OCc3cn(-c4ccc(Cl)cc4)nn3)ccc2c2ccnc(C)c21`, for which the growth in the assay on SK-MEL-2 melanoma was 74.5%; in the assay on EKVX NSCLC it was 44.4%; in the assay on SN12C renal, 10.5%; in the assay with UO-31 renal, -16.3% (active); in the assay with TK-10 renal, 15.6%; in the assay on ACHN renal, -47.5% (active). Moreover, the growth is 62.8% with A498 renal, 30.5% in the assay on CCRF-CEM leukemia, 6.26% (active) in the assay on MOLT-4 leukemia and -4.92% (active) in the assay on SR leukemia.
`CC1(C)Cc2c(Br)c(Br)c(Br)c(OCC(O)CN3CCOCC3)c2O1` (stereo not given): the growth in the assay with SK-MEL-2 melanoma is -46.5% (active); with EKVX NSCLC, 102%; in the assay with SN12C renal, 104%; in the assay on UO-31 renal, -87.3% (active); with TK-10 renal it was 67%; in the assay with ACHN renal, 93.4%. The growth with A498 renal is 84.3%; in the assay on CCRF-CEM leukemia, 9.89% (active); in the assay on MOLT-4 leukemia, 40.1%; with SR leukemia, 24.9%.
For `COC(=O)CCc1n(Cc2ccc3ccccc3c2)c2ccccc2[n+]1Cc1ccc2ccccc2c1`, the growth is -56.2% (active) in the assay with SK-MEL-2 melanoma; 42.1% in the assay with EKVX NSCLC; 7.8% (active) in the assay with SN12C renal; 78.9% with UO-31 renal; -5.81% (active) with TK-10 renal; 86.8% in the assay on ACHN renal. Besides, the growth is 8.46% (active) in the assay with A498 renal, 9.86% (active) in the assay with CCRF-CEM leukemia, 3.6% (active) with MOLT-4 leukemia and -47.7% (active) with SR leukemia.
As for `CCn1cc(C(=O)O)c(=O)c2cc(F)c(N3CCN(CC(=O)Nc4ccc(/C(C)=N/OC)cc4)CC3)cc21`, the growth in the assay with SK-MEL-2 melanoma was 109%; in the assay with EKVX NSCLC, 95.5%; with SN12C renal it was 101%; with UO-31 renal it was 79.9%; with TK-10 renal, 101%; with ACHN renal, 103%. Moreover, the growth in the assay on A498 renal was 92.9%; in the assay with CCRF-CEM leukemia, 105%; in the assay with MOLT-4 leukemia, 96.4%; with SR leukemia, 82.6%.
`O=C(/C(=C/c1ccc([N+](=O)[O-])cc1)SCc1ccccc1)c1ccc(Cl)cc1`: the growth in the assay on SK-MEL-2 melanoma is 84.5%; in the assay on EKVX NSCLC, 72.6%; in the assay on SN12C renal, -25.4% (active); in the assay with UO-31 renal, 59.5%; with TK-10 renal, 103%; in the assay with ACHN renal it was 76.5%. Moreover, the growth in the assay with A498 renal is 76.5%; in the assay with CCRF-CEM leukemia, 9.82% (active); in the assay with MOLT-4 leukemia, 13.5%; with SR leukemia, -1.55% (active).
With `O=C(CCc1nnc2sc(OCc3ccccc3)nn12)c1nc2ccc([N+](=O)[O-])cc2[nH]1`, the growth was 95.6% in the assay on SK-MEL-2 melanoma; 89.3% in the assay on EKVX NSCLC; 106% in the assay on SN12C renal; 67.2% in the assay on UO-31 renal; 131% with TK-10 renal; 97% in the assay on ACHN renal. In addition, the growth is 111% with A498 renal, 104% in the assay on CCRF-CEM leukemia, 95.4% in the assay with MOLT-4 leukemia and 84.1% with SR leukemia.
Turning to `O=c1[nH]c(-c2cccc(F)c2)cc2cc(F)ccc12`, the growth with SK-MEL-2 melanoma was 67.4%; with EKVX NSCLC, 39.3%; in the assay on SN12C renal, 49.3%; in the assay on UO-31 renal, 55.8%; with TK-10 renal it was 58.5%; in the assay on ACHN renal, 47%. The growth was 21.9% with A498 renal, 13.6% in the assay with CCRF-CEM leukemia, 21.9% in the assay with MOLT-4 leukemia and 22.5% in the assay with SR leukemia.
With `C#CC[C@@H]1C[C@]2(C)[C@H]3CC[C@@H]4[C@H]5[C@H](C(=C)C)CC[C@]5(C(=O)O)CC[C@@]4(C)[C@]3(C)CC[C@H]2C(C)(C)[C@H]1O`, the growth with SK-MEL-2 melanoma is 80.3%; in the assay on EKVX NSCLC, 55.4%; in the assay with SN12C renal, 39.3%; with UO-31 renal it was 23.5%; in the assay on TK-10 renal, 85.7%; with ACHN renal, 6.77% (active). In addition, the growth was 82.7% in the assay with A498 renal, 34.1% in the assay on CCRF-CEM leukemia, 26.8% with MOLT-4 leukemia and 45.5% in the assay with SR leukemia.
Take `C=C1C(=O)O[C@H]2[C@H]1CC/C(COC(=O)/C=C/c1cccnc1)=C\CC[C@@]1(C)O[C@@H]21`: the growth with SK-MEL-2 melanoma was 75.2%; in the assay on EKVX NSCLC it was 43.4%; in the assay with SN12C renal, 16.8%; with UO-31 renal it was 24.9%; in the assay with TK-10 renal it was 25.1%; in the assay with ACHN renal, -11.4% (active). Besides, the growth in the assay with A498 renal is 92.4%; in the assay with CCRF-CEM leukemia it was -7.32% (active); in the assay on MOLT-4 leukemia, 8.45% (active); in the assay on SR leukemia, 6.38% (active).
`COc1ccc(-n2nc(C(=O)NCC(=O)O)nc2-c2ccccc2)cc1`: the growth in the assay with SK-MEL-2 melanoma was 99.8%; in the assay with EKVX NSCLC, 108%; with SN12C renal, 105%; in the assay with UO-31 renal, 87.5%; with TK-10 renal, 94.1%; with ACHN renal it was 108%. Also, the growth in the assay with A498 renal was 113%; in the assay on CCRF-CEM leukemia, 102%; in the assay on MOLT-4 leukemia, 100%; in the assay on SR leukemia, 102%.
Consider `Cc1ccc2nc3nc4ccc[nH]c4cc3c2c1`, for which the growth in the assay with SK-MEL-2 melanoma is 113%; in the assay with EKVX NSCLC it was 56.8%; in the assay on SN12C renal, 105%; in the assay on UO-31 renal it was 65.8%; in the assay on TK-10 renal it was 46.9%; with ACHN renal it was 81.8%. Besides, the growth in the assay with A498 renal was 124%; with CCRF-CEM leukemia, 98.9%; with MOLT-4 leukemia, 119%; with SR leukemia, 18.1%.
As for `CCOC(=O)NC(Cc1ccccc1)c1ccccc1` (stereo not given), the growth with SK-MEL-2 melanoma was 99.2%; in the assay on EKVX NSCLC it was 105%; with SN12C renal, 106%; in the assay with UO-31 renal it was 93.2%; in the assay on TK-10 renal it was 96%; in the assay with ACHN renal, 109%. The growth in the assay with A498 renal is 94%; in the assay with CCRF-CEM leukemia it was 98.1%; in the assay with MOLT-4 leukemia it was 85.8%; in the assay on SR leukemia, 81.7%.
